Test results taken from PubChem BioAssay (NCATS).
Records with an inconclusive call do not appear. Calls of active or inactive are those of the source. Unless noted, calls follow the shape of the full dose curve.

Key:
[1] = qHTS assay for measurement of the activity of small molecule inhibitors on Zika virus induced Caspase-3 activity in human iPSC derived neural progenitor cells (hNPCs) (AID 1224857; active = well fitted inhibition curve with a large enough effect; also: % of control where 0% means no effect; nearly all actives have a fitted effect of over 65% in size)
Method in brief: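 Values are percent inhibition of virus-induced caspase-3/7 signal, scaled between uninfected cells and ZIKV-infected cells. Infection used 2 FFU/cell for 6 h after 1 h compound exposure.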

[2] = qHTS assay for measurement of the activity of small molecule inhibitors on Zika virus induced Caspase-3 activity in human astrocytoma cells (AID 1224859; active = well fitted inhibition curve with a large enough effect;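 also: plate controls were ZIKV-infected untreated cells for no effect and uninfected cells for full effect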)
Method in brief: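 Compound added 1 h pre-infection; ZIKV 2 FFU/cell on SNB-19 cells, 6 h, 37 C/5% CO2. Caspase-Glo 3/7 luminescence; values as % inhibition of ZIKV-induced caspase activity.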

[3] = Natriuretic polypeptide receptor (hNpr1) antagonism - Pilot counterscreen GloSensor control cell line (AID 1347045); also: potency is read from the fitted curve at half-maximal effect; as to activity change, negative = inhibition: series mostly up to about 38 µM; % is scaled to controls: 0 for no effect and ±100 for the full control effect
Method in brief: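 Control counterscreen: luciferase cGMP-biosensor HEK293 cells (no Npr1) received compound for 30 min at room temperature after GloSensor substrate loading. Luminescence was measured before and 20 min after soluble guanylyl cyclase activation by 50 uM nitroprusside.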

[4] = biological target: Atrial natriuretic peptide receptor 1 (Homo sapiens) (UniProt P16066); assay: Natriuretic polypeptide receptor (hNpr1) antagonism - Pilot screen (AID 1347049);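 also: agonist-evoked cGMP luminescence read 20 min after hNppA addition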; also: potency is read from the fitted curve at half-maximal effect; as to activity change, negative = inhibition: series mostly up to about 58 µM; % is scaled to controls: 0 for no effect and ±100 for the full control effect
Chain of Atrial natriuretic peptide receptor 1 (Homo sapiens) (P16066 whole entry, looked up): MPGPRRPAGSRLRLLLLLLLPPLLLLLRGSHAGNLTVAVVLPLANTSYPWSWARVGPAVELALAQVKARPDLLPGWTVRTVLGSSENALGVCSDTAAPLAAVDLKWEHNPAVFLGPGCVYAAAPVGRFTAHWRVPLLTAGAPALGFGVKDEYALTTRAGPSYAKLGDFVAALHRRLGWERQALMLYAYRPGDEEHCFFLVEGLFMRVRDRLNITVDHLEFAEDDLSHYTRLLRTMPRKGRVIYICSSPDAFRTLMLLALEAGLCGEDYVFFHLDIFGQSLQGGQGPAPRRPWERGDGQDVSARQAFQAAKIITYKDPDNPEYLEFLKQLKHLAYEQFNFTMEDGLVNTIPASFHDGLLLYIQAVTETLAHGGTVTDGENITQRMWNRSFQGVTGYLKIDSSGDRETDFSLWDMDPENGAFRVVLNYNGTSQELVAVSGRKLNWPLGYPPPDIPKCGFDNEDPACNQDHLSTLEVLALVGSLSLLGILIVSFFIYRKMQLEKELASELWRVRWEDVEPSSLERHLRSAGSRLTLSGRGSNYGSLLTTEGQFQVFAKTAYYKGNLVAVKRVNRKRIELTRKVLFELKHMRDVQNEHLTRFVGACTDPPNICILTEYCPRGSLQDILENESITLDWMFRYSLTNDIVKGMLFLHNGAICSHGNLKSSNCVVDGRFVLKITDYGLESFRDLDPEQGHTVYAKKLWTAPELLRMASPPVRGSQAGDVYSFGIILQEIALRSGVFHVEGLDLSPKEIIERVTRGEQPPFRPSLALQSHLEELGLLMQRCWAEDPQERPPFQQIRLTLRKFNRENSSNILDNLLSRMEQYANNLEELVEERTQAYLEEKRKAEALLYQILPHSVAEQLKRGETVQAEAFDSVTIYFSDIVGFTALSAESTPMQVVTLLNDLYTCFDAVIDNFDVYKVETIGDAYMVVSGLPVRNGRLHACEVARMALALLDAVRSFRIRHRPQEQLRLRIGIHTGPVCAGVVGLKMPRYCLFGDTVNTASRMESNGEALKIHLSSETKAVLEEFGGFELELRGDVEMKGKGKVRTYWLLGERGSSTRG
Method in brief: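 cGMP-sensor HEK293/hNpr1 cells, 1500/well, plated overnight at 37C. 2% GloSensor reagent, 2 h RT. Compound (23 nL pin transfer) 30 min RT, baseline luminescence pre-read. 0.1 nM hNppA, 20 min RT, post-read.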

[5] = biological target: Atrial natriuretic peptide receptor 2 (Homo sapiens) (UniProt P20594); assay: Natriuretic polypeptide receptor (hNpr2) antagonism - Pilot subtype selectivity assay (AID 1347050); also: potency is read from the fitted curve at half-maximal effect; as to activity change, negative = inhibition: % is scaled to controls: 0 for no effect and ±100 for the full control effect
Chain of Atrial natriuretic peptide receptor 2 (Homo sapiens) (P20594 whole entry, looked up): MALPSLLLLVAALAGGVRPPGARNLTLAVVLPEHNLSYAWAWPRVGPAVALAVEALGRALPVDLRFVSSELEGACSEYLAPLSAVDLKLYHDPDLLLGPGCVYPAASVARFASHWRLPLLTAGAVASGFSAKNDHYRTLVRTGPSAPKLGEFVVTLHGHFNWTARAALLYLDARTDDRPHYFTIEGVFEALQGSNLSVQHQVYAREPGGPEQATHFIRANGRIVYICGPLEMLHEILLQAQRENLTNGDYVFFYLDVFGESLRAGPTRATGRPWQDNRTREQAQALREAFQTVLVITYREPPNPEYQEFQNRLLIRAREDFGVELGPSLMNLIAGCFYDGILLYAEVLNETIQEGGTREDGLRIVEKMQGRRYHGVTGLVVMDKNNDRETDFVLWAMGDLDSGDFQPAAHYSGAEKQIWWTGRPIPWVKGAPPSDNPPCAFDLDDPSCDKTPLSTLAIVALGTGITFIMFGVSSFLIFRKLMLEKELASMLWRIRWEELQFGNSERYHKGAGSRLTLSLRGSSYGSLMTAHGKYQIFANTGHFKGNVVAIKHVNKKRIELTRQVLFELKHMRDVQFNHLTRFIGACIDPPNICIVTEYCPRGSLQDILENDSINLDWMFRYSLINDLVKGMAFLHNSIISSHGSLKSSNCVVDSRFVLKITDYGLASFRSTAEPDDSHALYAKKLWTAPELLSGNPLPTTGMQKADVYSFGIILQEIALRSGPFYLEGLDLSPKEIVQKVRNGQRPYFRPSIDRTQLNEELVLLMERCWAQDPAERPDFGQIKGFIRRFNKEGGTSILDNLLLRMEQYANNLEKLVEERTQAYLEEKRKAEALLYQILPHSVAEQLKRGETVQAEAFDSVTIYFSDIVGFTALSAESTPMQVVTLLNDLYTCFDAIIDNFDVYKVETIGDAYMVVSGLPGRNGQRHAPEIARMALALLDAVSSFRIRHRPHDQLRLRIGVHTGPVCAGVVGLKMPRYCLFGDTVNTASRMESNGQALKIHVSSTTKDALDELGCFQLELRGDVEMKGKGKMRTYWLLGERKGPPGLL
Method in brief: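 Luminescence from a genetically encoded cGMP luciferase biosensor in hNpr2-expressing HEK293 cells is read before and 20 min after adding 1 nM hNppC. Test compounds, in interplate 1:5 titrations, are added 30-50 min ahead of the agonist.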

N=S(=O)(O)Cc1noc2ccccc12
inactive: Potency [1] | Potency [2] | Potency [3] | Potency [4] | Potency [5]

CN1Cc2sccc2C(c2ccc(O)c(O)c2)C1 (stereo not given)
inactive: Potency [1] | Potency [2] | Potency [3] | Potency [4] | Potency [5]

CCSC(=N)N
inactive: Potency [1] | Potency [2] | Potency [3] | Potency [4] | Potency [5]

NCCNS(=O)(=O)c1cccc2c(Cl)cccc12
inactive: Potency [1] | Potency [2] | Potency [3] | Potency [4] | Potency [5]

NC(C(=O)N[C@@H]1C(=O)N2C(C(=O)O)=C(Cl)CS[C@H]12)c1ccccc1 (stereo not given in full)
inactive: Potency [1] | Potency [2] | Potency [3] | Potency [4] | Potency [5]

NC1(C(=O)O)CCCCC1
inactive: Potency [1] | Potency [2] | Potency [3] | Potency [4] | Potency [5]

CSc1nc(N)c2ncn([C@@H]3O[C@H](COP(=O)(O)OP(=O)(O)O)C(O)[C@H]3O)c2n1 (stereo not given in full)
inactive: Potency [1] | Potency [2] | Potency [3] | Potency [4] | Potency [5]

C=C1C[C@@]23CC[C@H]4[C@@](C)(CCC[C@@]4(C)C(=O)OC4OC(CO)C(O)C(O)C4O)[C@@H]2CC[C@]1(OC1OC(CO)C(O)C(O)C1OC1OC(CO)C(O)C(O)C1O)C3 (stereo not given in full)
inactive: Potency [1] | Potency [2] | Potency [3] | Potency [4] | Potency [5]

C[C@H](O)C(=O)C1=Nc2c(nc(N)[nH]c2=O)NC1
inactive: Potency [1] | Potency [2] | Potency [3] | Potency [4] | Potency [5]

NC/C=C\C(=O)O
inactive: Potency [1] | Potency [2] | Potency [3] | Potency [4] | Potency [5]

NCCCCN=C(N)N
inactive: Potency [1] | Potency [2] | Potency [3] | Potency [4] | Potency [5]

c1ccc2c(c1)CC(N1CCN(c3cccc4c3OCCO4)CC1)C2
inactive: Potency [1] | Potency [2] | Potency [3] | Potency [4] | Potency [5]

CCC1(O)CC2CN(CCc3c([nH]c4ccccc34)[C@@](C(=O)OC)(c3cc4c(cc3OC)N(C)C3[C@]45CCN4CC=C[C@@](CC)([C@@H](OC(C)=O)[C@]3(O)C(=O)OC)[C@H]45)C2)C1 (stereo not given in full)
inactive: Potency [1] | Potency [2] | Potency [3] | Potency [4] | Potency [5]

C[C@H](NC(=O)/C(C#N)=C/c1ccc(O)c(O)c1)c1ccccc1
inactive: Potency [1] | Potency [2] | Potency [3] | Potency [4] | Potency [5]

COc1cc(/C=C(\C#N)C(=O)Nc2nnc(C(F)(F)F)s2)ccc1OCc1ccc(C(F)(F)F)cc1C(F)(F)F
active: Potency [3] 14.7 µM | Potency [4] 23.9 µM | Potency [5] 16.5 µM
inactive: Potency [1] | Potency [2]

CCCCCC[C@@H]([C@@H](C)O)n1cnc2c(N)ncnc21
inactive: Potency [1] | Potency [2] | Potency [3] | Potency [4] | Potency [5]

C=CCN1CCc2cc(O)c(O)cc2C(c2ccccc2)C1 (stereo not given)
inactive: Potency [1] | Potency [2] | Potency [3] | Potency [4] | Potency [5]

NC(=Nc1ccccc1)NC(=O)c1nc(Cl)c(N)nc1N
inactive: Potency [1] | Potency [2] | Potency [3] | Potency [4] | Potency [5]

Cn1c(=O)[nH]c2ncn(C)c2c1=O
inactive: Potency [1] | Potency [2] | Potency [3] | Potency [4] | Potency [5]

CCCCCCCCCC(=O)NC(CN1CCOCC1)[C@H](O)c1ccccc1 (stereo not given in full)
inactive: Potency [1] | Potency [2] | Potency [3] | Potency [4] | Potency [5]

Brc1c(Br)c(Br)c2[nH]cnc2c1Br
inactive: Potency [1] | Potency [2] | Potency [3] | Potency [4] | Potency [5]

CC[N+](CC)(CC)CC(=O)Nc1c(C)cccc1C
inactive: Potency [1] | Potency [2] | Potency [3] | Potency [4] | Potency [5]

O=C(O)Cc1c[nH]c2ccc(O)cc12
inactive: Potency [1] | Potency [2] | Potency [3] | Potency [4] | Potency [5]

N[C@H](C(=O)O)[C@H](Cc1ccccc1)C(=O)O
inactive: Potency [1] | Potency [2] | Potency [3] | Potency [4] | activity change, negative = inhibition [5] -2% [at 1.53 µM]

Cn1c(=O)c2c(nc(/C=C/c3cccc(Cl)c3)n2C)n(C)c1=O
inactive: Potency [1] | Potency [2] | Potency [3] | Potency [4] | Potency [5]

O=C1C2C=CC=CC2=NC(=S)N1CCN1CCC(=C(c2ccc(F)cc2)c2ccc(F)cc2)CC1 (stereo not given)
inactive: Potency [1] | Potency [2] | Potency [3] | Potency [4] | Potency [5]

C=CC[C@H](N)C(=O)O
inactive: Potency [1] | Potency [2] | Potency [3] | Potency [4] | Potency [5]

CCCCOC(=O)NS(=O)(=O)c1sc(CC(C)C)cc1-c1ccc(Cn2c(CC)nc3c(C)cc(C)nc32)cc1
inactive: Potency [1] | Potency [2] | Potency [3] | Potency [4] | Potency [5]

CN(CC[C@@H](Oc1ccc(C(F)(F)F)cc1)c1ccccc1)CC(=O)O
inactive: Potency [1] | Potency [2] | Potency [3] | Potency [4] | Potency [5]

c1ccc(CN2CCC3(CCCc4ccccc43)CC2)cc1
inactive: Potency [1] | Potency [2] | Potency [3] | Potency [4] | Potency [5]
